Laboratory results from PubChem BioAssay (EPA / NIEHS).
Calls of active or inactive are those of the source. Rule for the calls: active = hit-call score of the fitted dose curve at least 0.9, where 1 is the maximum; inactive = score below 0.9.

Experiments:
[1] = read-out: Human Leukocyte Antigen - DR isotype (HLADR), HLA-DRA (gene 3122); experiment: BSK_3C_HLADR: BioMAP Diversity Plus: 3C Assay for Human Leukocyte Antigen - DR isotype (HLADR) Biomarker Activity (AID 2283019); conditions: primary human endothelial cells (HUVEC); actives raise or lower the signal
Outline: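 ELISA readout of surface HLA-DR on human umbilical vein endothelium, taken 24 h after chemical treatment. Gain- and loss-of-signal were both fitted relative to DMSO.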

[2] = read-out: Interleukin-8 (IL8), CXCL8 (gene 3576); experiment: BSK_3C_IL8: BioMAP Diversity Plus: 3C Assay for Interleukin-8 (IL8) Biomarker Activity (AID 2283020); conditions: primary human endothelial cells (HUVEC); actives raise or lower the signal
Outline: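 Human vascular endothelial cells (umbilical vein) in the 3C system; IL-8 level detected by ELISA at 24 h post-dose, with DMSO as baseline.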

[3] = read-out: Monokine induced gamma interferon (MIG), CXCL9 (gene 4283); experiment: BSK_3C_MIG: BioMAP Diversity Plus: 3C Assay for Monokine induced gamma interferon (MIG) Biomarker Activity (AID 2283021); conditions: primary human endothelial cells (HUVEC); actives raise or lower the signal;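 for AC50: MIG protein level measured by immunoassay in the treated endothelial cultures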
Outline: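 After 24 h of treatment, human umbilical vein endothelial cultures (3C system) had their MIG biomarker level determined by ELISA, with DMSO serving as negative control.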

[4] = BSK_3C_SRB: Viability Assessment in the BioMAP Diversity Plus: 3C Assay (AID 2283023); conditions: primary human endothelial cells (HUVEC);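 note: fitted both ways against DMSO so a hit may be signal rise or drop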
Outline: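 Absorbance at 560 nm of sulforhodamine B-stained (0.1%) total protein served as a cytotoxicity readout in human umbilical vein endothelial cells, 24 h after chemical treatment. Signal was fitted bidirectionally relative to DMSO.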

[5] = read-out: Matrix Metallopeptidase 1 (MMP1), MMP1 (gene 4312); experiment: BSK_BE3C_MMP1: BioMAP Diversity Plus: BE3C Assay for Matrix Metallopeptidase 1 (MMP1) Biomarker Activity (AID 2283024); conditions: primary human bronchial epithelial cells; actives raise or lower the signal
Outline: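 Dose cells, wait 24 h, run MMP1 ELISA; cells are human bronchial epithelial primaries. Both increases and decreases relative to DMSO counted.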

[6] = BSK_3C_Vis: BioMAP Diversity Plus: 3C Assay for Morphology Visualization (AID 2283025); conditions: primary human endothelial cells (HUVEC);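 note: fitted both ways so gain or loss versus DMSO counts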;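 for AC50: light microscopy image of cell morphology used as background control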
Outline: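 Endothelial cells from human umbilical vein were treated with test chemicals for 24 h and inspected by light microscopy for changes in cell conformation.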

[7] = read-out: Pselectin, SELP (gene 6403); experiment: BSK_4H_Pselectin: BioMAP Diversity Plus: 4H Assay for Pselectin Biomarker Activity (AID 2283026); conditions: primary human endothelial cells (HUVEC); actives raise or lower the signal
Outline: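 Human vascular endothelium from umbilical vein; P-selectin measured by ELISA at 24 h post-dose, with cytotoxicity checked by sulforhodamine B total-protein staining in parallel cultures (0.1% SRB after 10% TCA fixation, read at 560 nm).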

[8] = BSK_BE3C_SRB: Viability Assessment in the BioMAP Diversity Plus: BE3C Assay (AID 2283028); conditions: primary human bronchial epithelial cells
Outline: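 Cells (human bronchial epithelial, primary) are treated with chemicals, and after 24 h the parallel cultures are fixed in 10% TCA. These are then stained with 0.1% SRB and read at 560 nm. Gain or loss of signal is fitted relative to DMSO.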

[9] = read-out: Thrombomodulin, THBD (gene 7056); experiment: BSK_3C_Thrombomodulin: BioMAP Diversity Plus: 3C Assay for Thrombomodulin Biomarker Activity (AID 2283029); conditions: primary human endothelial cells (HUVEC); actives raise or lower the signal
Outline: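 Thrombomodulin ELISA, human primary HUVEC, 24 h post-dose; data fitted in both directions relative to DMSO.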

[10] = read-out: Vascular endothelial growth factor receptor 2 (Homo sapiens) (UniProt P35968); experiment: BSK_4H_VEGFRII: BioMAP Diversity Plus: 4H Assay for Vascular endothelial growth factor receptor 2 (VEGFR2) Biomarker Activity (AID 2283031); conditions: primary human endothelial cells (HUVEC); actives raise or lower the signal;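 for AC50: cell-surface VEGFR2 protein level quantified by ELISA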
Outline: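 ELISA read-out of VEGFRII in primary human umbilical vein endothelium, taken 24 h after chemical treatment. Responses are expressed relative to DMSO, with bidirectional fitting.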

[11] = read-out: Human Leukocyte Antigen - DR isotype (HLADR), HLA-DRA (gene 3122); experiment: BSK_BE3C_HLADR: BioMAP Diversity Plus: BE3C Assay for Human Leukocyte Antigen - DR isotype (HLADR) Biomarker Activity (AID 2283032); conditions: primary human bronchial epithelial cells; actives raise or lower the signal
Outline: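 Signal came from an ELISA for HLA-DR in human bronchial epithelial primary cells harvested 24 h after treatment; gain- and loss-of-signal fitting used DMSO controls as reference.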

[12] = read-out: Vascular cell adhesion molecule 1 (VCAM1), VCAM1 (gene 7412); experiment: BSK_4H_VCAM1: BioMAP Diversity Plus: 4H Assay for Vascular cell adhesion molecule 1 (VCAM1) Biomarker Activity (AID 2283033); conditions: primary human endothelial cells (HUVEC); actives raise or lower the signal
Outline: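 Endpoint derived from bidirectional fitting against DMSO controls of VCAM-1 ELISA signal in umbilical vein endothelial cells sampled at 24 h following treatment.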

[13] = read-out: Interferon-gamma inducible Protein 10 (IP10), CXCL10 (gene 3627); experiment: BSK_BE3C_IP10: BioMAP Diversity Plus: BE3C Assay for Interferon-gamma inducible Protein 10 (IP10) Biomarker Activity (AID 2283034); conditions: primary human bronchial epithelial cells; actives raise or lower the signal
Outline: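 Using primary human bronchial epithelial cultures, the assay captures IP-10 by ELISA one day (24 h) after exposure. Parallel SRB staining of total protein flags overt cytotoxicity. Fits run bidirectionally relative to DMSO.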

[14] = read-out: Monokine induced gamma interferon (MIG), CXCL9 (gene 4283); experiment: BSK_BE3C_MIG: BioMAP Diversity Plus: BE3C Assay for Monokine induced gamma interferon (MIG) Biomarker Activity (AID 2283035); conditions: primary human bronchial epithelial cells; actives raise or lower the signal;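 note: MIG protein measured by ELISA in BE3C cultures after 24 h of dosing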
Outline: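 Primary human bronchial epithelial cells treated for 24 h; MIG levels measured by ELISA, fitted bidirectionally versus DMSO. Parallel SRB total-protein staining assessed cytotoxicity.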

[15] = read-out: Transforming growth factor beta 1 (TGFb1), TGFB1 (gene 7040); experiment: BSK_BE3C_TGFb1: BioMAP Diversity Plus: BE3C Assay for Transforming growth factor beta 1 (TGFb1) Biomarker Activity (AID 2283036;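 note: TGF-b1 protein level measured by ELISA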); conditions: primary human bronchial epithelial cells; actives raise or lower the signal
Outline: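 In this human primary bronchial epithelial system, an ELISA quantified TGF-b1 one day after dosing. Endpoint changes in either direction were fitted relative to DMSO.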

[16] = read-out: Plasminogen activator inhibitor-1 (PAI1), SERPINE1 (gene 5054); experiment: BSK_BE3C_PAI1: BioMAP Diversity Plus: BE3C Assay for Plasminogen activator inhibitor-1 (PAI1) Biomarker Activity (AID 2283037); conditions: primary human bronchial epithelial cells; actives raise or lower the signal
Outline: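 PAI-1 biomarker levels in treated human bronchial epithelial cells are determined by ELISA at 24 h. Both increases and decreases relative to DMSO are fitted.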

[17] = read-out: urokinase plasminogen activator (uPA), PLAU (gene 5328); experiment: BSK_BE3C_uPA: BioMAP Diversity Plus: BE3C Assay for urokinase plasminogen activator (uPA) Biomarker Activity (AID 2283038); conditions: primary human bronchial epithelial cells; actives raise or lower the signal;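 note: uPA protein level quantified by ELISA in cell cultures; uPA read one day after compound addition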
Outline: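 Bronchial epithelial cells (human, primary); chemical 24 h; uPA by ELISA; bidirectional fit vs DMSO. SRB (0.1%, after 10% TCA fixation, 560 nm) in parallel cultures for cytotoxicity.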

[18] = read-out: Urokinase-type plasminogen activator receptor (uPAR), PLAUR (gene 5329); experiment: BSK_4H_uPAR: BioMAP Diversity Plus: 4H Assay for Urokinase-type plasminogen activator receptor (uPAR) Biomarker Activity (AID 2283030); conditions: primary human endothelial cells (HUVEC); actives raise or lower the signal
Outline: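 Cell-surface uPAR ELISA signal, measured 24 h after dosing human umbilical vein endothelial cells, was analyzed with bidirectional fitting relative to DMSO. Parallel SRB staining of total protein tracked overt cytotoxicity.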

[19] = BSK_4H_SRB: Viability Assessment in the BioMAP Diversity Plus: 4H Assay (AID 2283027); conditions: primary human endothelial cells (HUVEC);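 note: cells exposed to compound for 24 h before staining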
Outline: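 Human umbilical vein endothelial cells, 24 h after chemical dosing; total protein measured by 0.1% sulforhodamine B staining after 10% TCA fixation, read at 560 nm. Bidirectional fitting against DMSO.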

Measured: AC50

O=C(O)c1cc(Oc2ccc(C(F)(F)F)cc2Cl)ccc1[N+](=O)[O-]
active: [6] 9.8 µM
inactive: [1] | [2] | [3] | [4] | [5] | [7] | [8] | [9] | [10] | [11] | [12] | [13] | [14] | [15] | [16] | [17]

CC(C)N(C(=O)SCC(Cl)=C(Cl)Cl)C(C)C
active: [1] 32.9 µM | [2] 30.2 µM | [3] 38.3 µM | [4] 29.8 µM | [6] 37.2 µM | [7] 31.5 µM | [18] 31.4 µM | [10] 31.1 µM | [12] 33.1 µM
inactive: [5] | [8] | [9] | [11] | [13] | [14] | [15] | [16] | [17]

Cc1ccn2nc(S(=O)(=O)Nc3c(F)cccc3F)nc2n1
inactive: [1] | [2] | [3] | [4] | [5] | [6] | [7] | [8] | [9] | [18] | [10] | [11] | [12] | [13] | [14] | [15] | [16] | [17]

FC(F)C(F)(F)OCC(Cn1cncn1)c1ccc(Cl)cc1Cl (stereo not drawn)
inactive: [2] | [3] | [5] | [19] | [8] | [9] | [10] | [14] | [15] | [16] | [17]
active: [1] 26.9 µM | [4] 20 µM | [6] 39 µM | [7] 33.7 µM | [11] 29.8 µM | [12] 29.7 µM | [13] 26.4 µM

CC(Oc1cccc(Cl)c1)C(=O)O (stereo not drawn)
inactive: [1] | [2] | [3] | [4] | [5] | [6] | [7] | [19] | [8] | [9] | [18] | [10] | [11] | [12] | [13] | [14] | [15] | [16] | [17]

CN(C)C(=O)Nc1cccc(C(F)(F)F)c1
inactive: [1] | [2] | [3] | [4] | [5] | [7] | [19] | [8] | [9] | [10] | [11] | [12] | [13] | [14] | [15] | [16] | [17]
active: [6] 39 µM

CNC(=O)ON=C(C)SC
inactive: [1] | [2] | [3] | [4] | [5] | [6] | [7] | [19] | [8] | [9] | [18] | [10] | [11] | [12] | [13] | [14] | [15] | [16] | [17]

CCCOc1nn(C(=O)NS(=O)(=O)c2ccccc2C(=O)OC)c(=O)n1C
inactive: [1] | [2] | [3] | [4] | [5] | [6] | [7] | [19] | [8] | [9] | [18] | [10] | [11] | [12] | [13] | [14] | [15] | [16] | [17]

CCc1cccc(CC)c1N(COC)C(=O)CCl
inactive: [2] | [3] | [5] | [8] | [9] | [10] | [14] | [15] | [16] | [17]
active: [1] 20 µM | [4] 20 µM | [6] 39 µM | [7] 14.9 µM | [11] 33.4 µM | [12] 15.3 µM | [13] 31.8 µM

CCOP(=S)(OCC)Oc1cc(C)nc(C(C)C)n1
inactive: [1] | [2] | [3] | [4] | [5] | [6] | [7] | [19] | [8] | [9] | [10] | [11] | [12] | [13] | [14] | [15] | [16] | [17]

C#CC(C)(C)NC(=O)c1cc(Cl)cc(Cl)c1
inactive: [2] | [3] | [4] | [5] | [7] | [19] | [8] | [9] | [18] | [10] | [12] | [14] | [15] | [16] | [17]
active: [1] 19.1 µM | [6] 3.25 µM | [11] 4.39 µM | [13] 14.9 µM

CSc1nnc(C(C)(C)C)c(=O)n1N
active: [13] 7.16 µM
inactive: [2] | [3] | [4] | [5] | [6] | [7] | [8] | [9] | [10] | [11] | [12] | [14] | [15] | [16] | [17]

CON=C(C(=O)OC)c1ccccc1CON=C(C)c1cccc(C(F)(F)F)c1
active: [1] 2.82 µM | [2] 1.76 µM | [4] 10.4 µM | [9] 3.92 µM | [13] 20 µM | [16] 8.79 µM
inactive: [3] | [5] | [6] | [7] | [8] | [10] | [11] | [12] | [14] | [15] | [17]
